Bioassay records (PubChem BioAssay)
Sampled rows, rich in hits. Any-hit rate of the full collection: about 3.2%.
MEKK3 PB1 HTS – modulators (inhibitors or enhancers) of MEK5 binding to human MEKK3 PB1 domain. 290,000 tested, 1.4% active. Q99759. bead-based flow cytometry, Alexa488-MEK5 binding to MEKK3; actives lie on both sides; 0 = blocked by unlabeled MEK5, 100 = vehicle. binding response (% of control), % at 10 µM;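 active = binding response more than 3 SD above or below the average of its plate-row segment, actives on both sides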;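 note: Alexa488 bead fluorescence after subtracting the streptavidin-only scavenger bead signal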
CendR NRP1 mod – NRP-1/CendR interaction modulation; O14786; FAM-RPARPAR peptide binding to NRP-1, fluorescence polarization; inhibition, % at 25 µM; 360,000 tested, 0.85% active; AID 602438;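 active = inhibition or corrected inhibition above about 18%, plus a signal ratio from 0.5 to 1.5, limit read from the data, passing the limit was not always enough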
MEKK2 mut-MEK5 – signal of MEK5 binding to mutant human MEKK2 PB1 domain; bead flow cytometry, Alexa488-MEK5 binding to MEKK2 mutant; percent response, % at 10 µM; 290,000 tested, 0.35% active; in the data active = percent response above about 24%, passing the limit was not always enough
MEKK2 WT-MEK5 – raises or lowers MEK5 binding to wildtype human MEKK2 PB1 domain | bead flow cytometry, Alexa488-MEK5 binding to MEKK2 WT; actives lie on both sides | binding response (% of control), % at 10 µM | 290,000 tested, 1.1% active | Q9Y2U5; in the data active = binding response below about 67% or above about 130%
SKN-1 block – C. elegans SKN-1 inhibition. C. elegans VP596 Pgst-4::GFP/RFP ratio, acrylamide-induced, 24 h. 360,000 tested, 0.49% active. AID 624304. inhibition, % at 21.8 µM;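 active = interference check ratio from 0.5 to 1.5 plus GFP to RFP signal ratio inhibition reaching or exceeding a fixed threshold, cut at about 30% in these data, passing the limit was not always enough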
MEKK2wt confirm – raises or lowers MEK5 binding to wildtype human MEKK2, retest. shares compounds with MEKK3 PB1 HTS. bead flow cytometry, Alexa488-MEK5 binding to MEKK2 WT; actives lie on both sides. binding response (% of control), % at 10 µM. 5,900 tested, 2.4% active; in the data active = binding response below about 16% or above about 210%; inactive = in between
MEKK2mut-MEK5 – signal of MEK5 binding to mutant human MEKK2, retest; shares compounds with MEKK3 PB1 HTS; bead flow cytometry, Alexa488-MEK5 binding to MEKK2 mutant; percent response, % at 10 µM; 5,900 tested, 2% active; AID 1893; in the data active = percent response mostly above about 71%, no sharp cut-off; inactive = mostly below about 38%;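 note: higher means compound restores mutant binding toward wildtype level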
MEKK3-MEK5 inh – MEKK3-MEK5 PB1 inhibition, single concentration confirmation | AID 1894 | shares compounds with MEKK3 PB1 HTS | 5,900 tested, 1.8% active | binding response (% of control), % at 10 µM | bead flow cytometry, Alexa488-MEK5 binding to MEKK3; stronger effect = lower value;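 active = binding response below 72% of control, or above a set upper limit, though filed actives all read lower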;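 note: 100% = DMSO only wells and 0% = binding blocked by excess unlabeled MEK5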
Starred values were filed as active, the others as inactive; / = no result given; [ ] = dose if it differs, or a comment.

SMILES | MEKK3 PB1 HTS | CendR NRP1 mod | MEKK2 mut-MEK5 | MEKK2 WT-MEK5 | SKN-1 block | MEKK2wt confirm | MEKK2mut-MEK5 | MEKK3-MEK5 inh
CSc1nc2nc(Cl)c(Cl)nc2[nH]1 | / | 0 | / | / | 10 | / | / | /
COc1ccc(NC(=O)C2CC(=O)N(c3ccccc3Cl)C2)c(OC)c1 (stereo not drawn) | 102 | 16 | 5 | 103 | -11 | / | / | /
O=C(Nc1cccc(NS(=O)(=O)c2ccc(S(=O)(=O)NC3CC3)cc2)c1)c1ccccn1 | 124* | -16 | 5 | 114 | 4 | 101 | 1 | 108
Fc1ccc(-n2c(-c3cccs3)nc3nc4ccccc4nc32)cc1 | 134* | -8 | 0 | 100 | 8 | 99 | 0 | 100
COc1ccc(-c2cc(C3CCNCC3)[nH]n2)cc1 | 103 | 1 | 22 | 154* | 7 | 143 | 26 | 109
O=C(NCCCN1CCCCC1)c1ccc(CS(=O)c2ccc(F)cc2)o1 (stereo not drawn) | 99 | -11 | 4 | 105 | 13 | / | / | /
CC1(C)CC(CC(=O)Nc2ccccc2[N+](=O)[O-])C(=O)O1 (stereo not drawn) | 147* | -8 | 0 | 109 | -7 | 108 | 2 | 104
CC(C)NCC(O)COc1ccc2c(c1)CCC2 (stereo not drawn) | 140* | -7 | 1 | 108 | -4 | 95 | -3 | 90
CN(C)CCSc1nc(-c2ccccc2)nc2c1CCC2 | 138* | 4 | 1 | 111 | 7 | 107 | 2 | 103
CCCC(=O)N/C(N)=N/c1nc(C)c2cc(C)ccc2n1 | 105 | -5 | 9 | 107 | 0 | / | / | /
COc1ccc2c(c1)cc(C(=O)N[C@@H](CCSC)C(=O)N1CCC[C@H]1C(=O)O)n2C | 100 | -20 | 0 | 99 | 7 | / | / | /
N#C/C(=C\c1ccccc1[N+](=O)[O-])C(=O)NC1CCCCC1 | 40*[inhibitor] | 6 | -17 | 47*[inhibitor] | 11 | 97 | -6 | 99
CCOc1ccccc1NC(=O)CSc1nnc(CNC(=O)c2c(F)cccc2Cl)o1 | 101 | 2 | 1 | 100 | 21 | / | / | /
CCC(=O)NS(=O)(=O)c1ccc(-c2c(-c3ccccc3)noc2C)cc1 | 102 | / | 2 | 106 | / | / | / | /
Cc1[nH]c2ccccc2c1C(=O)COC(=O)Cn1cnc2ccccc21 | 102 | -8 | 55* | 120 | -2 | 107 | 7 | 103
COc1ccc(CCNC(=S)Nc2ccc(C(C)C)cc2)cc1 | 134* | 2 | 25 | 115 | 2 | 101 | -4 | 96
CCCCCNC(=O)C(c1ccncc1)n1c(=O)c(-c2cc3ccccc3[nH]2)nc2ccccc21 (stereo not drawn) | / | 3 | / | / | 18 | / | / | /
Cc1ccc2nnnc(-c3ccccc3)c2c1 | 88 | -4 | -9 | 54*[inhibitor] | 7 | 98 | 8 | 104
CCOc1ccc(C(=O)Nc2sc3c(c2C(=O)OC)CC(C)(C)NC3(C)C)cc1 | 105 | -2 | 34 | 152* | -9 | 137 | 13 | 100
CCN(CC)CCCNC(=O)c1cn(CCOC)c(=O)c2c1c1ccccc1n2C | 34*[inhibitor] | 4 | -16 | 52 | -5 | 105 | 1 | 105
Cc1cccc(-c2nc(NCCCN(C)C)c3ccccc3n2)c1 | 105 | 4 | 13 | 135* | -4 | 112 | 7 | 102
COC(=O)c1ccc(S(=O)(=O)N2Cc3ccccc3C2)cc1 | 135* | -1 | 1 | 117 | -2 | 101 | 8 | 102
CC(C)CNC(=O)COc1ccc(Sc2ccc(OCC(=O)NCC(C)C)cc2)cc1 | 103 | 10 | -1 | 102 | 2 | / | / | /
CC1(C)OC(=O)C2=C(C[C@@H](C3CCCCC3)O[C@H]2c2ccc(F)cc2)O1 | / | -3 | / | / | 7 | / | / | /
